Laboratory results taken from PubChem BioAssay.
Unmarked numbers belong to inactive results. No rule for the calls is given here.

Molecular target: Pantothenate synthetase (Mycobacterium tuberculosis (strain ATCC 25618 / H37Rv)) (UniProt P9WIL5)
Assay: Coupled enzyme confirmation of inhibitors against recombinant Mtb PanC (AID 375);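 also: 0% = full reaction with vehicle and 100% = no enzyme background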
Details: coupled enzyme assay; at 10 µM, hits give high values

Chain of Pantothenate synthetase (Mycobacterium tuberculosis (strain ATCC 25618 / H37Rv)) (P9WIL5 whole entry, looked up): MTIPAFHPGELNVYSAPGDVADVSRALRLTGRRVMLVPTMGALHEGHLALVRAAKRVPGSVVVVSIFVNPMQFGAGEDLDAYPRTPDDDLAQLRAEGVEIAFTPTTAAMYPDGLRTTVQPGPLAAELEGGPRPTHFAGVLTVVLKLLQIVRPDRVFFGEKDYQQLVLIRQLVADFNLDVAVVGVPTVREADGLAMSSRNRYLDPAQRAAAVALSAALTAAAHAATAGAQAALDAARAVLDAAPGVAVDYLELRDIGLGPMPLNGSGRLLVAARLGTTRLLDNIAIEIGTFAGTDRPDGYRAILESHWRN

Structure (SMILES)	inhibition [%]
c1ccc(-c2cc(-c3nc(-c4ccccn4)no3)c3ccccc3n2)cc1	0
CCOC(=O)C1=C(CC)Nc2ccccc2N=C1NC(=O)Nc1ccccc1OC	2
COc1ccc(Cl)cc1C(=O)n1nc(C)cc1C	0
O=S(=O)(Cc1ccc(Cl)cc1)Nc1ccc2c(c1)OCO2	7
Cc1ccc(N=Cc2ccc[nH]2)c(O)c1	0
COc1ccccc1OCc1ccc(C(=O)NC(C)(C)C)o1	2
CC(=O)N(C)C1(c2nnnn2CCOC(=O)Nc2ccc(Cl)cc2)CCCCC1	0
Cc1cc(C(=O)CSCCCn2c(=O)[nH]c3ccccc32)c(C)n1C	2
COc1ccccc1C1C(C#N)=C(N)Oc2cc(C)n(Cc3ccccn3)c(=O)c21 (stereo unspecified)	1
O=C(CSc1nnnn1Cc1ccccc1)Nc1ccc2c(c1)OCO2	1
CNC(=O)c1ccc2nc(NC(C)=O)sc2c1	0
Cn1c(=O)[nH]c2cc3ccccc3cc21	0
COc1ccc2c(=O)c3c(=O)n(Cc4ccco4)c(-c4cc(OC)c(OC)c(OC)c4)nc3oc2c1	5
CCCCOc1ccc(-c2nnn(CC(=O)Nc3ncc(CC(=O)OCC)s3)n2)cc1	2
COC(=O)CN1C(=O)C2(C(C#N)=C(N)Oc3c2c(C)nn3-c2ccccc2)c2ccccc21 (stereo unspecified)	3
O=C(Nc1nnc(C2CCCC2)s1)C1CCN(S(=O)(=O)c2ccc(Cl)cc2)CC1	0
CCCCN(C)C(=O)c1ccc(CS(=O)(=O)c2ccccc2C)o1	2
C=C(Cl)COC(=O)[C@H]1C2C=CC(C2)C1C(=O)O (stereo partly specified)	2
CCCCC(=O)NCCc1ccc(S(N)(=O)=O)cc1	0
CCOc1cccc(-c2nnc3sc(COc4ccc(OC)cc4)nn23)c1	4
O=C(CSc1ccc2nnc(-c3ccccc3)n2n1)N1CCN(c2ccccc2)CC1	1
